In all, about 16,000 sequences were measured (“rpm ratio (pull-down/input)”: median about 0.5, highest 2% from about 5.5 on). Only a selection was taken, and the highest values are over-represented in it overall.

These results are taken from PMC12820563, “FoxP3 forms a head-to-head dimer in vivo and stabilizes its multimerization on adjacent microsatellites”.

This experiment concerns the target T1, MBP-FoxP3dN (Mus musculus, UniProt Q99JB6 188-423).
T1 sequence: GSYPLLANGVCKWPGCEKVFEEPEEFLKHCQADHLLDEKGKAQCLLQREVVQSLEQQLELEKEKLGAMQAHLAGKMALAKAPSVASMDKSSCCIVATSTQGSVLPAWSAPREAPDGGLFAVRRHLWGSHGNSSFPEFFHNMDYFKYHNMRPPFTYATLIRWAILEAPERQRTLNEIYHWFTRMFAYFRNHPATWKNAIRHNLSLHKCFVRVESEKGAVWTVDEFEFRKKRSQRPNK
The experiment is described as follows: PD-seq (MBP pull-down with sequencing); 20 mM Tris-HCl pH 7.5, 100 mM NaCl, 1.5 mM MgCl2, 0.4 uM protein, 0.1 uM dsDNA library, 30 min, room temperature, amylose pull-down; high values mean tight binding. Conditions: protein: recombinant; tags: His6-MBP; chain copies: 2; dsDNA, one strand shown. A digest of the protocol: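 The N-terminus-lacking fragment of mouse FoxP3 or FoxP1 carried a His6-MBP tag and was expressed in E. coli. At 0.4 µM it was incubated with 0.1 µM Klenow-filled degenerate double-stranded DNA library for 30 min at room temperature in Tris pH 7.5 buffer with NaCl and MgCl2, and complexes were caught on amylose resin, washed three times, released with proteinase K, PCR-barcoded and Illumina-sequenced. Binding is reads-per-million enrichment of pull-down over input with replicates pooled.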
As for “GATGATTGTTCTCCCAGCTGATGAATTTGTGCCTTCGAGTAAACAAATTTTCCTAATCTTTCTGTTCAAGCGCCATCTAC”, the binding signal is 4.02 RPM ratio (pull-down/input). In the case of “GATGATTGTTCTCCCAGCTGATGAATTAGGTCCTTCGAGTAAACAAATTTTCCTAATCTTTCTGTTCAAGCGCCATCTAC”, the binding signal is 0.354 RPM ratio (pull-down/input).

Take “GATGATTGTTCTCCCAGCTGATGAATTCCTTAGCTCGAGTAAACAAATTTTCCTAATCTTTCTGTTCAAGCGCCATCTAC”: the binding signal is 0.222 RPM ratio (pull-down/input). With “GATGATTGTTCTCCCAGCTGATGAATTTTTATTCTCGAGTAAACAAATTTTCCTAATCTTTCTGTTCAAGCGCCATCTAC” the figure was 0.391 RPM ratio (pull-down/input); with “GATGATTGTTCTCCCAGCTGATGAATTGGTTTGCTCGAGTAAACAAATTTTCCTAATCTTTCTGTTCAAGCGCCATCTAC”, 4.24 RPM ratio (pull-down/input); with “GATGATTGTTCTCCCAGCTGATGAATTAGAATGTTCGAGTAAACAAATTTTCCTAATCTTTCTGTTCAAGCGCCATCTAC”, 0.671 RPM ratio (pull-down/input). Under “GATGATTGTTCTCCCAGCTGATGAATTACGCCATTCGAGTAAACAAATTTTCCTAATCTTTCTGTTCAAGCGCCATCTAC” stands 5.04 RPM ratio (pull-down/input); under “GATGATTGTTCTCCCAGCTGATGAATTTATGGAGTCGAGTAAACAAATTTTCCTAATCTTTCTGTTCAAGCGCCATCTAC”, 0.454 RPM ratio (pull-down/input); under “GATGATTGTTCTCCCAGCTGATGAATTATGAATGTCGAGTAAACAAATTTTCCTAATCTTTCTGTTCAAGCGCCATCTAC”, 1.04 RPM ratio (pull-down/input). Under “GATGATTGTTCTCCCAGCTGATGAATTACTGGGGTCGAGTAAACAAATTTTCCTAATCTTTCTGTTCAAGCGCCATCTAC” stands 0.231 RPM ratio (pull-down/input); under “GATGATTGTTCTCCCAGCTGATGAATTTGCATGTTCGAGTAAACAAATTTTCCTAATCTTTCTGTTCAAGCGCCATCTAC”, 3.83 RPM ratio (pull-down/input).

With “GATGATTGTTCTCCCAGCTGATGAATTGTTTTATTCGAGTAAACAAATTTTCCTAATCTTTCTGTTCAAGCGCCATCTAC”, the binding signal was 1.66 RPM ratio (pull-down/input). Turning to “GATGATTGTTCTCCCAGCTGATGAATTACTGCATTCGAGTAAACAAATTTTCCTAATCTTTCTGTTCAAGCGCCATCTAC”, the binding signal is 6.01 RPM ratio (pull-down/input). Take “GATGATTGTTCTCCCAGCTGATGAATTTGTGTACTCGAGTAAACAAATTTTCCTAATCTTTCTGTTCAAGCGCCATCTAC”: the binding signal was 6.72 RPM ratio (pull-down/input).

Regarding “GATGATTGTTCTCCCAGCTGATGAATTATTTATTTCGAGTAAACAAATTTTCCTAATCTTTCTGTTCAAGCGCCATCTAC”, the binding signal is 2.74 RPM ratio (pull-down/input). With “GATGATTGTTCTCCCAGCTGATGAATTTATTGAATCGAGTAAACAAATTTTCCTAATCTTTCTGTTCAAGCGCCATCTAC”, the binding signal was 0.822 RPM ratio (pull-down/input). Under “GATGATTGTTCTCCCAGCTGATGAATTTCTTGCGTCGAGTAAACAAATTTTCCTAATCTTTCTGTTCAAGCGCCATCTAC” stands 0.535 RPM ratio (pull-down/input).

Take “GATGATTGTTCTCCCAGCTGATGAATTATTACATTCGAGTAAACAAATTTTCCTAATCTTTCTGTTCAAGCGCCATCTAC”: the binding signal is 0.591 RPM ratio (pull-down/input). Turning to “GATGATTGTTCTCCCAGCTGATGAATTCGAGTTATCGAGTAAACAAATTTTCCTAATCTTTCTGTTCAAGCGCCATCTAC”, the binding signal was 0.746 RPM ratio (pull-down/input). On to “GATGATTGTTCTCCCAGCTGATGAATTTGTTTTCTCGAGTAAACAAATTTTCCTAATCTTTCTGTTCAAGCGCCATCTAC”, for which the binding signal is 7.21 RPM ratio (pull-down/input).

As for “GATGATTGTTCTCCCAGCTGATGAATTAGTTGTTTCGAGTAAACAAATTTTCCTAATCTTTCTGTTCAAGCGCCATCTAC”, the binding signal is 6.61 RPM ratio (pull-down/input).

Turning to “GATGATTGTTCTCCCAGCTGATGAATTTTGTCATTCGAGTAAACAAATTTTCCTAATCTTTCTGTTCAAGCGCCATCTAC”, the binding signal is 4.89 RPM ratio (pull-down/input). With “GATGATTGTTCTCCCAGCTGATGAATTCGCGCATTCGAGTAAACAAATTTTCCTAATCTTTCTGTTCAAGCGCCATCTAC”, the binding signal is 7.06 RPM ratio (pull-down/input). Under “GATGATTGTTCTCCCAGCTGATGAATTGAAGTCTTCGAGTAAACAAATTTTCCTAATCTTTCTGTTCAAGCGCCATCTAC” stands 0.312 RPM ratio (pull-down/input). Turning to “GATGATTGTTCTCCCAGCTGATGAATTATCGCATTCGAGTAAACAAATTTTCCTAATCTTTCTGTTCAAGCGCCATCTAC”, the binding signal was 6.64 RPM ratio (pull-down/input). With “GATGATTGTTCTCCCAGCTGATGAATTCAATTGCTCGAGTAAACAAATTTTCCTAATCTTTCTGTTCAAGCGCCATCTAC”, the binding signal is 2.31 RPM ratio (pull-down/input). On to “GATGATTGTTCTCCCAGCTGATGAATTTGTAAAATCGAGTAAACAAATTTTCCTAATCTTTCTGTTCAAGCGCCATCTAC”, for which the binding signal was 0.357 RPM ratio (pull-down/input).

Turning to “GATGATTGTTCTCCCAGCTGATGAATTGTGTAATTCGAGTAAACAAATTTTCCTAATCTTTCTGTTCAAGCGCCATCTAC”, the binding signal is 3.19 RPM ratio (pull-down/input). Turning to “GATGATTGTTCTCCCAGCTGATGAATTGCATCCTTCGAGTAAACAAATTTTCCTAATCTTTCTGTTCAAGCGCCATCTAC”, the binding signal was 5.53 RPM ratio (pull-down/input).

In the case of “GATGATTGTTCTCCCAGCTGATGAATTTTGCTATTCGAGTAAACAAATTTTCCTAATCTTTCTGTTCAAGCGCCATCTAC”, the binding signal is 5.16 RPM ratio (pull-down/input). Under “GATGATTGTTCTCCCAGCTGATGAATTGGGTGAGTCGAGTAAACAAATTTTCCTAATCTTTCTGTTCAAGCGCCATCTAC” stands 0.443 RPM ratio (pull-down/input); under “GATGATTGTTCTCCCAGCTGATGAATTACGCATTTCGAGTAAACAAATTTTCCTAATCTTTCTGTTCAAGCGCCATCTAC”, 6.65 RPM ratio (pull-down/input). Regarding “GATGATTGTTCTCCCAGCTGATGAATTGTAAACATCGAGTAAACAAATTTTCCTAATCTTTCTGTTCAAGCGCCATCTAC”, the binding signal was 5.2 RPM ratio (pull-down/input).

On to “GATGATTGTTCTCCCAGCTGATGAATTAGTCGAGTCGAGTAAACAAATTTTCCTAATCTTTCTGTTCAAGCGCCATCTAC”, for which the binding signal was 0.367 RPM ratio (pull-down/input). As to “GATGATTGTTCTCCCAGCTGATGAATTGCTGATGTCGAGTAAACAAATTTTCCTAATCTTTCTGTTCAAGCGCCATCTAC”, the binding signal was 0.843 RPM ratio (pull-down/input).

Regarding “GATGATTGTTCTCCCAGCTGATGAATTATGATGTTCGAGTAAACAAATTTTCCTAATCTTTCTGTTCAAGCGCCATCTAC”, the binding signal was 3.29 RPM ratio (pull-down/input). For “GATGATTGTTCTCCCAGCTGATGAATTGCAACTCTCGAGTAAACAAATTTTCCTAATCTTTCTGTTCAAGCGCCATCTAC”, the binding signal was 2.79 RPM ratio (pull-down/input).
